According to ChEMBL document CHEMBL3988442, “University of Dundee, Small-Polar-MMV Screening Library” (2021):
For some assays here: Measured potencies and affinities stand elsewhere.

How the values were obtained:
Parameters in all cases: scale not given: direction of the effect not stated beside the values
[1] = target: Protein translocase subunit SecA (Escherichia coli (strain K12)) (UniProt P10408); assay: Assay to Identify E. coli SecA ATPase Inhibitors; type: functional; settings: 30 µM
[2] = target: T1, Ubiquitin-activating enzyme e1, putative (Leishmania donovani (strain BPK282A1)) (UniProt E9BSI1); assay: Leishmania donovani Ubiquitin Activating Enzyme (LdE1); type: functional; settings: 30 µM
T1 sequence (whole entry): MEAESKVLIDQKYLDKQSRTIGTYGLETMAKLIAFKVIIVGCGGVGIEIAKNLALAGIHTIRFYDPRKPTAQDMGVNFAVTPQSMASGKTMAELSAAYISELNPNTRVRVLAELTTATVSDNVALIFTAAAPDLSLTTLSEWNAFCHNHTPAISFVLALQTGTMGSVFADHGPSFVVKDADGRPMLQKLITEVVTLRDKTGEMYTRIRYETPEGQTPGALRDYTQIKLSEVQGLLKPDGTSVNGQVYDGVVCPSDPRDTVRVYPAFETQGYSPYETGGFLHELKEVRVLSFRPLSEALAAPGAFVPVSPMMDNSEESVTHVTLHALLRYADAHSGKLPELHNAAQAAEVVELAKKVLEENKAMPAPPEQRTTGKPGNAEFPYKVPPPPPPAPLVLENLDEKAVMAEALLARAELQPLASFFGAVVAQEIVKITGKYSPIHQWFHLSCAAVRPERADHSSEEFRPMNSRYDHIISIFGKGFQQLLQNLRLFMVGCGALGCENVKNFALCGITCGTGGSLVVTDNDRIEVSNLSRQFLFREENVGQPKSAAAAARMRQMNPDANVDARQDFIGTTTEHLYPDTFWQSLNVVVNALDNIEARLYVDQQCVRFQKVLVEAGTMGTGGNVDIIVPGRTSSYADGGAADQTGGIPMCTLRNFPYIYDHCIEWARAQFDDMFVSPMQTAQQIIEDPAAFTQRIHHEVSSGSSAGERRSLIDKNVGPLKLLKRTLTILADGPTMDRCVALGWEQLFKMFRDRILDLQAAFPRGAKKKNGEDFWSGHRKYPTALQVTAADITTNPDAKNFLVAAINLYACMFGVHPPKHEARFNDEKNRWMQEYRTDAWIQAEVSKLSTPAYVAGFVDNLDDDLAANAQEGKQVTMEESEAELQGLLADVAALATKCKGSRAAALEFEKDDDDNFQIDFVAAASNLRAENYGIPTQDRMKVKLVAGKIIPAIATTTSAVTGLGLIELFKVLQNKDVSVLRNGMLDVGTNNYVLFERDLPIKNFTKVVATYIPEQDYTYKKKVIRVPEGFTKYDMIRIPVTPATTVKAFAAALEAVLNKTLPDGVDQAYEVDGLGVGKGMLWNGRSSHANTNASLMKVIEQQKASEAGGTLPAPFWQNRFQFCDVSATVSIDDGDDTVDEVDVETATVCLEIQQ

[3] = target: AMP-activated protein kinase, AMPK (Homo sapiens) (UniProt P54646+O43741+P54619+Q9UGJ0+Q9Y478+Q13131+Q9UGI9); assay: AMP-dependent Kinase enzyme assay. An in vitro enzyme assay that detects ADP turnover that is directly proportional to AMPK activity. This uses naive AMPK that is activated during the assay with MK-8722; type: functional; settings: 30 µM
[4] = target: Sialic acid-binding Ig-like lectin 9 (Homo sapiens) (UniProt Q9Y336); assay: Hs-Siglec9 ALPHAscreen SOP 20170721; settings: 10 µM
Sequence of Sialic acid-binding Ig-like lectin 9 (Homo sapiens) (Q9Y336 whole entry): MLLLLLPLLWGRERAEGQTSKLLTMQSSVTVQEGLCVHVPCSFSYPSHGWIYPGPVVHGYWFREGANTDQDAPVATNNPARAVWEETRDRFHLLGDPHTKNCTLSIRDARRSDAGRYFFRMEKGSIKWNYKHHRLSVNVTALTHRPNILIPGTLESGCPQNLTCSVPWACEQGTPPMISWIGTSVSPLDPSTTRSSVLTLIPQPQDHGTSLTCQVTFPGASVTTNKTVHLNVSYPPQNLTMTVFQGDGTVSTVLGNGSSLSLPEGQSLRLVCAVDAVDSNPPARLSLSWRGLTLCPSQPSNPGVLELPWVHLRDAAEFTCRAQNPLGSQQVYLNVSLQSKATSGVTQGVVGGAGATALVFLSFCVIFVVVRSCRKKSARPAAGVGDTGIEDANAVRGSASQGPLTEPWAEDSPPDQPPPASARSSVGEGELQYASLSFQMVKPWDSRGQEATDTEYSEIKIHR

Trypanosoma cruzi = assay: Trypanosoma cruzi phosphomannomutase and mannose-1-phosphate guanylyltransferase assay; type: functional; settings: 10 µM
[5] = target: T2, Arginase-2, mitochondrial (Homo sapiens) (UniProt P78540); assay: in vitro enzyme assay to detect the production of urea directly proportional to the activity of Arginase II; type: functional; settings: 33.3 µM; further: in the data most compounds retested in dose-response had high values
T2 sequence (whole entry): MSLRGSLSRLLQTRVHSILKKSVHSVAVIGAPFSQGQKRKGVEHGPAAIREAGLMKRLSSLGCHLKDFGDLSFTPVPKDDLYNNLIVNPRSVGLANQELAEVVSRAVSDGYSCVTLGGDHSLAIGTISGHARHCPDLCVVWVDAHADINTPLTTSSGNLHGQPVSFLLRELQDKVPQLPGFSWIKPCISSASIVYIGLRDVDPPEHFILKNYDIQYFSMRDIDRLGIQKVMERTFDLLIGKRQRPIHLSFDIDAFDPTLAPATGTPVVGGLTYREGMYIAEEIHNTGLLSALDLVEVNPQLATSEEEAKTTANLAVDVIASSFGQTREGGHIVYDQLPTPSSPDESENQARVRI

[6] = target: T3, Proteasome subunit beta (Trypanosoma cruzi) (UniProt O96673); assay: Trypanosoma cruzi proteasome chymotrypsin-like activity (TcProtChymo) assay.; further: in the data most compounds retested in dose-response had high values; type: functional; settings: 9.37 µM
T3 sequence (whole entry): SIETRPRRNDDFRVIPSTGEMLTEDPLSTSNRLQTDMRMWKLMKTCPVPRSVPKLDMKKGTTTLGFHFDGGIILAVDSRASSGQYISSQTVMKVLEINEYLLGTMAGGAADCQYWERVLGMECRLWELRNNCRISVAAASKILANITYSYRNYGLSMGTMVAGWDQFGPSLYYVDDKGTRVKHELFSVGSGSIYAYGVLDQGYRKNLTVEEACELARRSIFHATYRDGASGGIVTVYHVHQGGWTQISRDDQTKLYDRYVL

Homo sapiens = species: Homo sapiens; assay: To identify inhibition of the IFN signalling (Jak-Stat) pathway via expression of an eGFP reporter gene under the control of an IFN-stimulated response element (ISRE) containing MxA promoter.; type: functional; settings: 30 µM
[7] = target: T4, Tyrosyl-tRNA synthetase, putative (Trypanosoma cruzi (strain CL Brener)) (UniProt Q4DSP6); assay: Trypanosoma cruzi tyrosyl tRNA synthetase (TcYRS) _High Tyrosine SOP; type: functional; settings: 30 µM; further: in the data most compounds retested in dose-response had high values
T4 sequence (whole entry): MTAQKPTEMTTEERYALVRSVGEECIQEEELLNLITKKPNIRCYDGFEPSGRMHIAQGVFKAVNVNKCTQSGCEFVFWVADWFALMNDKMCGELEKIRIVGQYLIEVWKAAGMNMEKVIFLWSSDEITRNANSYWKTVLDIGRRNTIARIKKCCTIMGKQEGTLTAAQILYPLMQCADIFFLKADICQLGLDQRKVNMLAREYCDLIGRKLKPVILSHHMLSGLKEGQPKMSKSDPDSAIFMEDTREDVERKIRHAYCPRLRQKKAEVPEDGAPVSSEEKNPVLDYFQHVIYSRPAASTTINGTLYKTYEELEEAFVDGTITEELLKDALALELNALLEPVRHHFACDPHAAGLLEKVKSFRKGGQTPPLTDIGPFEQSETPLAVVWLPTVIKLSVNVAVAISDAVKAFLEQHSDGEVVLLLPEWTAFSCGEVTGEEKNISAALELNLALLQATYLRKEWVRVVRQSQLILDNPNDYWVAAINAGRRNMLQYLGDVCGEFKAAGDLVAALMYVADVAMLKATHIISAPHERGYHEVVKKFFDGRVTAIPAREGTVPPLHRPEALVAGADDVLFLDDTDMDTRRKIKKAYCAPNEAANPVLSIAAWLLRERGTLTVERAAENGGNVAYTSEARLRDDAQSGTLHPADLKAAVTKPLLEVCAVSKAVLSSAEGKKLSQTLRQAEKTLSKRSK

[8] = target: T4, Tyrosyl-tRNA synthetase, putative (Trypanosoma cruzi (strain CL Brener)); assay: Trypanosoma cruzi tyrosyl tRNA synthetase (TcYRS) SOP; type: functional; settings: 30 µM
[9] = target: Chromo domain-containing protein 1 (Saccharomyces cerevisiae (strain ATCC 204508 / S288c) (Baker's yeast)) (UniProt P32657); assay: ScCHD-1 Enzyme Inhibition Assay; type: functional; settings: 30 µM; further: in the data most compounds retested in dose-response had high values
Sequence of Chromo domain-containing protein 1 (Saccharomyces cerevisiae (strain ATCC 204508 / S288c) (Baker's yeast)) (P32657 whole entry, the tested form may be a part): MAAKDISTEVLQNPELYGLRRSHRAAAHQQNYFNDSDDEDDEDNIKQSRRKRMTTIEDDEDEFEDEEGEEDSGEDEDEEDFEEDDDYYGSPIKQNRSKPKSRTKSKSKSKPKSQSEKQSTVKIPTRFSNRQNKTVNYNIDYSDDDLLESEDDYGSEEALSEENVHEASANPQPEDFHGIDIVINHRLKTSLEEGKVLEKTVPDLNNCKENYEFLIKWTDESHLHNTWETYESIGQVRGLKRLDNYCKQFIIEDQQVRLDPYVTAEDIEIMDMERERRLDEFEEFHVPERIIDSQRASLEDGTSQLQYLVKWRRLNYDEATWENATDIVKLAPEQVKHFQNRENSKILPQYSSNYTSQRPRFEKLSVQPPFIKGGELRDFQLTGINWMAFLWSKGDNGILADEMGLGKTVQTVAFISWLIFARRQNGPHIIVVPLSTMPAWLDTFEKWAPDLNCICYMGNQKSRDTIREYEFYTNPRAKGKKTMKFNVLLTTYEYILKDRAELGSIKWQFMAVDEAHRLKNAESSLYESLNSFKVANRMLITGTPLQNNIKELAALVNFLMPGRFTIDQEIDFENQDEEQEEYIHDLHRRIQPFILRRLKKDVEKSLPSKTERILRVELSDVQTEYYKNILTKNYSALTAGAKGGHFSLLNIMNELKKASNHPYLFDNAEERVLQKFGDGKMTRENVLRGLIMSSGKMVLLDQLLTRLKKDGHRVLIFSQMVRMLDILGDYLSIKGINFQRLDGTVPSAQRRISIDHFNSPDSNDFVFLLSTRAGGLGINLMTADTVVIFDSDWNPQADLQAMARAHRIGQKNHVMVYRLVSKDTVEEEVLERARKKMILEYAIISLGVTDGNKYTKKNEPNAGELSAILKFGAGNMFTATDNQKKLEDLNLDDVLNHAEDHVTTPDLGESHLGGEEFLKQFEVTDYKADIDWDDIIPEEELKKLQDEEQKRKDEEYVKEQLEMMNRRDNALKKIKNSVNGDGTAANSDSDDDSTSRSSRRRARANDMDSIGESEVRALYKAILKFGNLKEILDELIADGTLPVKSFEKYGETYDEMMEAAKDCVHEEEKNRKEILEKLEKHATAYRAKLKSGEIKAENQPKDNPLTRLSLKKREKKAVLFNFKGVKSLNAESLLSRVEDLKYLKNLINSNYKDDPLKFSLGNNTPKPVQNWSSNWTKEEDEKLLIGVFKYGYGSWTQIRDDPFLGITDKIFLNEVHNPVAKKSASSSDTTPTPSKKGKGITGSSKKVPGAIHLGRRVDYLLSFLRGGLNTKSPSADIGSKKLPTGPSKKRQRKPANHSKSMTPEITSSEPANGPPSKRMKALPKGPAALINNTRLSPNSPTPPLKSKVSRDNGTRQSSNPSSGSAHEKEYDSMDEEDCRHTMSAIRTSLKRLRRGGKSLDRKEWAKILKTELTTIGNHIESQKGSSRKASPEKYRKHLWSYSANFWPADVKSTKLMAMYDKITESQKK

Sequence of Protein translocase subunit SecA (Escherichia coli (strain K12)) (P10408 whole entry): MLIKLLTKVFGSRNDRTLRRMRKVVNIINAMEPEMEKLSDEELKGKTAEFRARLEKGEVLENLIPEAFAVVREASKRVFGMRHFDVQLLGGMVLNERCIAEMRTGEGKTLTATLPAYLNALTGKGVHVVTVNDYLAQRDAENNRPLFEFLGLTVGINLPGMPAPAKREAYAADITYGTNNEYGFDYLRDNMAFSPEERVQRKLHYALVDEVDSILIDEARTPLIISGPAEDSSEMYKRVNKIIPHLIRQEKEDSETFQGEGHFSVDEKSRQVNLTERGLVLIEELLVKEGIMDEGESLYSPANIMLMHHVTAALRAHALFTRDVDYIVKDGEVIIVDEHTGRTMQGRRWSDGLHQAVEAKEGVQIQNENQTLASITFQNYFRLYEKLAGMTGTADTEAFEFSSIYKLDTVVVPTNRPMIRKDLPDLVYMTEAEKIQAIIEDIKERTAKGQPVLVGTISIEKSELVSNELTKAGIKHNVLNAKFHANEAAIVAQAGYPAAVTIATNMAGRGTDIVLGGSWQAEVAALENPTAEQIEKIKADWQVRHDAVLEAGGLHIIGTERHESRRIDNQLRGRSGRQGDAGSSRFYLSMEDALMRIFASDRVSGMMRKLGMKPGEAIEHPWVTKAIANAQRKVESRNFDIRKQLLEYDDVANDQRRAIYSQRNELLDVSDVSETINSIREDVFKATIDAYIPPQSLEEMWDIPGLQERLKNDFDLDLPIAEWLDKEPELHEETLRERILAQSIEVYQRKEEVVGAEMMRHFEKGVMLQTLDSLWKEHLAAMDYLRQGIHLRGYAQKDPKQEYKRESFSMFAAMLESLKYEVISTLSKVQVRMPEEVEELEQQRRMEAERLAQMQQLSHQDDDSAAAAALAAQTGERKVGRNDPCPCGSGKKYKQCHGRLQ

SMILES	Percent Effect [1]	Percent Effect [2]	Percent Effect [3]	Percent Effect [4]	Percent Effect (Trypanosoma cruzi)	Percent Effect [5]	Percent Effect [6]	Percent Effect (Homo sapiens)	Percent Effect [7]	Percent Effect [8]	Percent Effect [9]
CCN1CCCC(CNC(=O)C2(c3cccc(Cl)c3)CC2)C1 (configuration not stated)	-4.26%	6.33%	0.975%	3.63%	-5.85%	-2.8%	14.6%	8.9%	7.29%	15.2%	-13.8%
O=C(Cc1ccccc1F)N1CCN(C(=O)c2ccoc2)CC1	-1.97%	7.89%	7.43%	-1.79%	-2.04%	-23.7%	22.5%	-4.65%	9.57%	18.2%	-2.49%
COc1ccc(Br)c(C(=O)N2CCC(c3n[nH]c(C4CC4)n3)CC2)c1	-4.1%	16.5%	1.39%	2.29%	0.513%	-3.23%	11.8%	4.22%	4.17%	25.3%	-27.6%
CCn1c(C)nnc1CN(C)C1CCN(Cc2nccn2C)C1 (configuration not stated)	2.98%	10.8%	-6.53%	-4.6%	-8.7%	2.23%	11.8%	16.4%	9.68%	16.1%	-3.99%
CC(C)Nc1nc(N2CCOCC2)nc2c1CN(Cc1ccoc1)CC2	-4.76%	5.33%	12.8%	1.46%	-1.97%	6.76%	7.84%	8.61%	7.45%	16.7%	-3.95%
Cc1ccc(CC(=O)N(C)CC2(O)CCN(c3ccccn3)C2)s1 (configuration not stated)	-3.85%	-1.35%	12.4%	-1.42%	0.198%	-2.09%	0%	1.85%	4.3%	6.49%	-1.65%
Cc1nc(CNCc2c(C)nn(C)c2N2CCOCC2)cs1	-2.88%	7.89%	-0.222%	9.92%	3.95%	2.68%	5.68%	-6.91%	4.41%	-4.88%	-3.53%
O=C(c1ccc(Cl)o1)N1CCCC(c2cc(C(F)(F)F)[nH]n2)C1 (configuration not stated)	-4.11%	7.89%	8.92%	-5.86%	-4.95%	-0.719%	2.45%	29.4%	3.45%	3.7%	-2.91%
CCCC(=O)N1CCC(O)(Cn2c(CC)nc3ccccc3c2=O)CC1	-1.08%	17.6%	21.5%	-2.15%	3.16%	-1.16%	9.2%	17.3%	4.3%	3.9%	-6.13%
CC(=O)N1CCC(C(=O)N(C)[C@@H]2CCC[C@@H](N3CCCC3)[C@@H]2O)CC1	-6.98%	20.3%	-7.25%	-2.3%	6.13%	-2.09%	13.4%	13.2%	5.38%	22.1%	-22.6%
CC(C)N1CCCC(CCCc2ccccn2)(C(=O)O)C1 (configuration not stated)	-3.09%	6.76%	15.5%	0.499%	-1.98%	-0.696%	12.3%	-2.07%	10.8%	14.3%	4.56%
COC(=O)CCC(=O)N1CCc2[nH]nc(-c3ccc4c(c3)OCO4)c2C1	-2.09%	8.11%	6.85%	21.3%	5.18%	11.2%	0.258%	-7.33%	2.15%	6.17%	-11.9%
Cc1nnc(N2CCOC(Cn3cccn3)C2)c(C#N)c1C (configuration not stated)	-1.71%	-5.26%	-36.6%	1.01%	2.26%	4.21%	-0.334%	-3.56%	2.45%	0%	-0.172%
CN(C(=O)c1cc(Cl)c[nH]1)C1CCN(c2ccccn2)CC1	-4.94%	-2.6%	-2.5%	-14.5%	6.17%	-4%	9.46%	-0.502%	13.3%	23.5%	-20.8%
COc1ccccc1CC1CCCN(CC(N)=O)C1 (configuration not stated)	-0.0936%	7.79%	0.0164%	9.64%	0.0979%	2.32%	-0.889%	-0.966%	2.86%	9.41%	-6.07%
Cn1cc(CCC(=O)N2CCN(Cc3ccncc3)CC2)cn1	-7.43%	15.6%	3.53%	-6.41%	-4.87%	-1.42%	4.22%	2.24%	6.8%	14.6%	-5.86%
O=C(CN1CCCC1Cn1cncn1)Nc1cccnc1 (configuration not stated)	-3.94%	9.72%	-1.95%	0.616%	-1.26%	4.86%	16%	-11.7%	5.26%	10.3%	-1.86%
CC(O)CN(CC(=O)NC(=O)NCC(F)(F)F)c1ccccc1 (configuration not stated)	-4.64%	7.79%	6%	6.31%	-3.82%	1.9%	7.36%	17.3%	0%	11.8%	-9.73%
O=C(NCCNc1ncccn1)N1CCN(Cc2cccnc2)CC1	-10.3%	13.5%	-7.65%	22.9%	10.5%	-16%	6.13%	2.94%	7.39%	23.5%	-14.1%
CCOc1nnc(CNC2CCCN(c3ccc(C)nn3)C2)s1 (configuration not stated)	-2.75%	13.5%	-13.2%	-9.51%	6.89%	-8.02%	15.1%	18.7%	5.42%	23.5%	-2.87%
O=C1NCCN1C1CCN(Cc2nc(-c3ccoc3)no2)CC1	-1.17%	5.2%	2.43%	5.09%	3.56%	-2.85%	4.56%	-2.53%	0.971%	12.2%	-2.45%
CCOCCOC(C)C(=O)NCc1cn2cc(Br)ccc2n1 (configuration not stated)	-0.315%	0%	8.27%	0.478%	1.27%	1.18%	9.68%	-18%	5.32%	10.4%	-1.5%
